# Experimental data: PubChem BioAssay (NCI)
# This is part of a sample that, as a whole, favours compounds with a hit. Of some 83,000 tested, about 20% had one in any assay.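 Assay: single dose, 48 h. Readout: percent growth (0 = no net growth; negative = cell death). Active: <10.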 A number with no mark means an inactive call. The source made the active and inactive calls.
# Key:
# Assay in all cases: NCI-60 one-dose screen, 48 h (100 = growth as untreated, 0 = no growth, -100 = all killed)
# Details in all cases: 10 µM unless noted
# DU-145 prostate = system: DU-145 prostate
# K-562 leukemia = system: K-562 leukemia
# MALME-3M melanoma = system: MALME-3M melanoma
# MDA-MB-231 breast = system: MDA-MB-231 breast
# RXF 393 renal = system: RXF 393 renal
# SF-268 CNS = system: SF-268 CNS
# SF-295 CNS = system: SF-295 CNS
# SF-539 CNS = system: SF-539 CNS
# UACC-257 melanoma = system: UACC-257 melanoma
# M14 melanoma = system: M14 melanoma
# HCT-15 colon = system: HCT-15 colon
# HT29 colon = system: HT29 colon
# SNB-19 CNS = system: SNB-19 CNS
# U251 CNS = system: U251 CNS
# PC-3 prostate = system: PC-3 prostate
# UACC-62 melanoma = system: UACC-62 melanoma
# LOX IMVI melanoma = system: LOX IMVI melanoma
# SK-MEL-28 melanoma = system: SK-MEL-28 melanoma
# SK-MEL-5 melanoma = system: SK-MEL-5 melanoma
Structure (SMILES),growth (DU-145 prostate),growth (K-562 leukemia),growth (MALME-3M melanoma),growth (MDA-MB-231 breast),growth (RXF 393 renal),growth (SF-268 CNS),growth (SF-295 CNS),growth (SF-539 CNS),growth (UACC-257 melanoma),growth (M14 melanoma),growth (HCT-15 colon),growth (HT29 colon),growth (SNB-19 CNS),growth (U251 CNS),growth (PC-3 prostate),growth (UACC-62 melanoma),growth (LOX IMVI melanoma),growth (SK-MEL-28 melanoma),growth (SK-MEL-5 melanoma)
COc1cc(-c2nc(N=Nc3c(O)[nH]c4ccc(Br)cc34)[nH]c(=O)c2C#N)cc(OC)c1OC,103%,90.9%,94.9%,93.9%,102%,101%,91.1%,96%,91.9%,97.1%,98.6%,106%,100%,99.7%,98.8%,96.1%,98.2%,111%,
Cn1cnc2c(N3CCN(C(=O)OCc4ccc5c(Cl)cc(Cl)c(O)c5n4)CC3)nc(Cl)nc21,61.1%,44.9%,85.2%,83%,74.4%,59.5%,38.7%,82.7%,89.6%,66.1%,30.5%,113%,60.3%,38.6%,,53.7%,44.5%,68.5%,41.6%
CCCCCCCCC(C)OC(=O)c1nn(C(C)=O)c2ccccc12 (stereo not drawn),110%,106%,106%,99.7%,105%,102%,91.5%,98.7%,99.7%,101%,101%,103%,107%,94.7%,95.7%,92.3%,103%,116%,
COc1cccc(/C=C2\Oc3cc(OCCCN4CCCC4)ccc3C2=O)c1,94.7%,-35.5% (active),98.9%,76.7%,81%,88.3%,91.1%,76.1%,102%,65.9%,19.3%,17.8%,87.9%,75.6%,69%,96.7%,20.6%,100%,
COc1cc(/C=N\NC(=O)CN2CCN(c3cc4c(cc3F)c(=O)c(C(=O)N/N=C/c3cc(OC)c(OC)c(OC)c3)cn4C3CC3)CC2)cc(OC)c1OC,8.55% (active),5.07% (active),-15.8% (active),-16.1% (active),-3.67% (active),-6.34% (active),17.4%,-68.2% (active),22.2%,18.2%,101%,4.47% (active),19.1%,2.13% (active),-19.8% (active),-34.7% (active),-67.1% (active),-11.6% (active),
COc1ccc(NC(=O)c2c(Nc3ccc(OC)cc3OC)n[nH]c2N)c(OC)c1,108%,95.6%,107%,72.7%,81.1%,102%,92.1%,116%,114%,89.6%,104%,102%,90.3%,96.4%,,68%,101%,96.6%,79.9%
O=[N+]([O-])c1ccc(Sc2ncccn2)c([N+](=O)[O-])c1,11.1%,12.7%,75.8%,68.6%,-38.6% (active),52.8%,111%,96.7%,29.4%,62.5%,38.9%,62.2%,99.3%,78.6%,32.9%,60.7%,68.1%,71.9%,
COc1ccc(OC)c(/C=C2\Oc3cc(OCCCN4CCCC4)ccc3C2=O)c1,79.6%,-5.23% (active),104%,68.8%,73.4%,79.8%,97.4%,46%,40.5%,-2.52% (active),20%,10.3%,82.1%,74.2%,82.9%,95.9%,12%,87.4%,
CCCCCCCCCCCCNC(=O)[C@H]1CSC(c2ccsc2)N1 (stereo partly drawn),-85.8% (active),-57% (active),-69.9% (active),-80.5% (active),-93.2% (active),-77.1% (active),-29.9% (active),-89.2% (active),-87.2% (active),-77.5% (active),-71.4% (active),-74% (active),-80% (active),-94.2% (active),-88.9% (active),-93.5% (active),-89.5% (active),-88% (active),
COc1cc(-c2nc(-c3nc4ccc(Cl)cc4[nH]3)cc3c2[nH]c2ccccc23)cc(OC)c1OC,86.8%,54.1%,92.7%,4.62% (active),63.5%,68%,61.3%,67.3%,100%,71.7%,72.8%,75%,79.9%,80.1%,53.2%,33.6%,67.8%,99.8%,
C=C1CCC[C@]2(C)CCC[C@H](C)[C@@H](OC(C)=O)[C@@H]3OC(=O)C(=C)[C@@H]3C[C@H]1O2,85.5%,61.7%,97.9%,70.7%,70.1%,88.7%,80.2%,88.2%,74.3%,83.2%,65.9%,67.8%,88.9%,72.5%,53%,58%,72.2%,95.2%,
